Reference: PubChem BioAssay AID1159580 (chemical genetic matrix, 2015)
The campaign covered roughly 5,500 compounds. About 2,000 (36%) were called active. Not shown: some 18% with an inconclusive outcome. Cut-off read from the data, not from the text of the source: active = normalized growth mostly below about 0.91 (no sharp cut-off); inconclusive = no clear call, values can overlap the other calls; inactive = mostly above about 0.92. The list shows a part of the results.

Experiment: chemical genetic growth profiling, strain panel (AID 1159580);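 note: tested at 20 µM; growth read once vehicle control cultures reached saturation at 30 °C; 1 = growth at the plate median or of vehicle wells; lower values mean less growth of the strain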
Conditions: S. cerevisiae deletion strains, growth OD

Measured: normalized growth

COc1ccc(C(=O)CSC2=NCCc3ccccc32)cc1
inactive: locus YAR019C, strain CDC15, active compounds read low 0.975 | locus YBL105C, strain PKC1, active compounds read low 0.982 | locus YBR135W, strain CKS1, active compounds read low 0.959 | locus YBR136W, strain MEC1, active compounds read low 0.978 | locus YBR160W, strain CDC28, active compounds read low 0.974 | locus YDL017W, strain CDC7, active compounds read low 0.98 | locus YDL028C, strain MPS1, active compounds read low 0.97 | locus YDL101C, strain DUN1, active compounds read low 0.976 | locus YDL108W, strain KIN28, active compounds read low 0.968 | locus YDL132W, strain cdc53, active compounds read low 0.974 | locus YDL214C, strain PRR2, active compounds read low 0.999 | locus YDR052C, strain DBF4, active compounds read low 0.983 | locus YDR054C, strain cdc34, active compounds read low 0.978 | locus YDR226W, strain ADK1, active compounds read low 0.971 | locus YDR477W, strain SNF1, active compounds read low 1 | locus YER123W, strain YCK3, active compounds read low 1.02 | locus YER133W, strain GLC7, active compounds read low 1.01 | locus YFL009W, strain cdc4, active compounds read low 0.968 | locus YFL029C, strain CAK1, active compounds read low 0.972 | locus YFR003C, strain YPI1, active compounds read low 0.979 | locus YFR019W, strain FAB1, active compounds read low 1.04 | locus YFR028C, strain CDC14, active compounds read low 0.982 | locus YGR040W, strain KSS1, active compounds read low 1 | locus YGR052W, strain FMP48, active compounds read low 1.13 | locus YGR092W, strain DBF2, active compounds read low 0.984 | locus YHR030C, strain SLT2, active compounds read low 1.01 | locus YHR079C, strain IRE1, active compounds read low 1 | locus YHR082C, strain KSP1, active compounds read low 1.04 | locus YHR205W, strain SCH9, active compounds read low 0.938 | locus YIL147C, strain SLN1, active compounds read low 0.971 | locus YJL095W, strain BCK1, active compounds read low 0.969 | locus YJL128C, strain PBS2, active compounds read low 0.951 | locus YJL157C, strain FAR1, active compounds read low 0.995 | locus YJR016C, strain ILV3, active compounds read low 0.972 | locus YJR066W, strain TOR1 (second series), active compounds read low 1 | locus YJR066W, strain TOR1, active compounds read low 0.985 | locus YKL048C, strain ELM1, active compounds read low 1.03 | locus YKL067W, strain YNK1, active compounds read low 0.997 | locus YKL101W, strain HSL1, active compounds read low 0.98 | locus YKL193C, strain SDS22, active compounds read low 0.966 | locus YKL203C, strain TOR2, active compounds read low 1.05 | locus YLR113W, strain HOG1, active compounds read low 0.99 | locus YLR133W, strain CKI1, active compounds read low 1.01 | locus YLR403W, strain SFP1, active compounds read low 1.01 | locus YML070W, strain DAK1, active compounds read low 1 | locus YMR001C, strain CDC5, active compounds read low 0.962 | locus YMR205C, strain PFK2 (second series), active compounds read low 0.998 | locus YMR277W, strain FCP1, active compounds read low 0.968 | locus YNL006W, strain LST8, active compounds read low 0.969 | locus YNL020C, strain ARK1, active compounds read low 1.02 | locus YNL161W, strain CBK1, active compounds read low 0.964 | locus YNL183C, strain NPR1, active compounds read low 0.977 | locus YNL207W, strain RIO2, active compounds read low 0.977 | locus YNL222W, strain SSU72, active compounds read low 0.976 | locus YNL307C, strain MCK1 (second series), active compounds read low 1.02 | locus YOL078W, strain AVO1, active compounds read low 0.966 | locus YOL136C, strain PFK27, active compounds read low 1.02 | locus YOR061W, strain CKA2, active compounds read low 0.967 | locus YOR119C, strain RIO1, active compounds read low 1.07 | locus YOR231W, strain MKK1, active compounds read low 0.966 | locus YOR329C, strain SCD5, active compounds read low 0.982 | locus YPL031C, strain PHO85, active compounds read low 0.997 | locus YPL153C, strain RAD53, active compounds read low 1 | locus YPL204W, strain HRR25, active compounds read low 1.02 | locus YPL209C, strain IPL1, active compounds read low 0.973 | locus YPL256C, strain CLN2, active compounds read low 1.07 | locus YPR025C, strain CCL1, active compounds read low 0.97 | locus YPR106W, strain ISR1, active compounds read low 0.986 | locus YPR111W, strain DBF20, active compounds read low 0.97 | strain NNK1, active compounds read low 0.995 | strain TSCII, active compounds read low 0.964
